Laboratory results: PubChem BioAssay (Tox21)
Inconclusive results are not listed. Where a call stands in place of a potency, no number is given. Calls of active or inactive are those of the source. Calls follow the shape of the dose curve; as a rule, active = well fitted inhibition curve with a large enough effect in the signal ratio in the repeat runs (not every such curve was filed as active); inconclusive = weak or mixed curves, or effect the other way; inactive = flat fitted curve, though single readings scatter; the % refers to the signal ratio.

Test: cAMP Responsive Elements (CRE) small molecule antagonists, cell-based qHTS assay (AID 1963591)
Conditions: CRE-bla HEK293T, beta-lactamase FRET ratio; series mostly up to 92.4 µM
Source text: U.S. Tox21 Program National Center for Advancing Translational Sciences [NCATS] Division of Preclinical Innovation [DPI] U.S. Environmental Protection Agency [EPA] National Institutes of Environmental Health Sciences [NIEHS] National Toxicology Program [NTP] U.S. Food and Drug Administration [FDA] Tox21 Assay Overview: CREB (cyclic-AMP Responsive Element Binding Protein) is a cellular transcription factor. It binds to certain DNA sequences called cAMP Responsive Elements (CRE) and regulates the transcription of the genes. […] This cell line can be used to find agonists/antagonists of the cyclic AMP signaling pathway. The activation of the report gene under culture conditions can be detected by fluorescence intensity. This cell line has been used to screen the Tox21 10K compound library to […].
Tox21 Assay Protocol Summary: CRE-bla Hek 293T cells were suspended in assay medium (DMEM containing 10% dialyzed FBS, 0.1 mM NEAA, 1 mM sodium pyruvate and 25 mM HEPES) and dispensed at 2,000 cells/4 uL /well into 1536-well black wall/clear bottom plates using a Multidrop Combi (ThermoFisher Scientific, Waltham, MA) dispenser. After the assay plates were incubated at 37 C/5% CO2 for 18 hrs, 23 nL of compounds dissolved in DMSO, positive controls or DMSO only was transferred to the assay plate by a pintool workstation (Kalypsys, San Diego, CA), followed by addition of 1 […] uL of 1.25uM NKH477 (0.25 uM as final concentration) in assay medium using a Flying Reagent Dispenser (Aurora Discovery, San Diego, CA). The plates were incubated at 37 C and 5% CO2 for 3 hrs. Then 1 uL of LiveBLAzer B/G FRET substrate (Invitrogen, Carlsbad, CA) was added to each well using Bioraptr Flying Reagent Dispenser (FRD, Aurora Discovery, San Diego, CA). The plates were incubated at room temperature for 2 h.

Row | Compound | Potency
1 | O=NN1CCOCC1 | inactive
2 | Clc1nc(Cl)nc(Nc2ccccc2Cl)n1 | inactive
3 | C/C=C/c1ccc2c(c1)OCO2 | inactive
4 | NC(=O)CN1CCCC1=O | inactive
5 | CCNc1nc(Cl)nc(NC(C)(C)C#N)n1 | inactive
6 | CCCCCCCCCCCCCCCC[N+](C)(C)C | inactive
7 | CCCC(=O)Cl | inactive
8 | S=c1[nH]c2ccccc2[nH]1 | inactive
9 | CC1(C)C(C=C(Cl)Cl)C1C(=O)OC(C#N)c1ccc(F)c(Oc2ccccc2)c1 (stereo not given) | inactive
10 | COC(=O)NS(=O)(=O)c1ccc(N)cc1 | inactive
11 | C=C(C)CCl | inactive
12 | CCCCN(CC)C(=O)SCCC | inactive
13 | COC(C)(C)CCCC(C)C/C=C/C(C)=C/C(=O)OC(C)C (stereo not given) | inactive
14 | C(CCOCC1CO1)COCC1CO1 (stereo not given) | inactive
15 | CCCC[n+]1ccc(C)cc1 | inactive
16 | CCC12COCN1COC2 | inactive
17 | O=C(O)C(Br)Br | inactive
18 | COC(=O)c1cncn1C(C)c1ccccc1 (stereo not given) | inactive
19 | C#CCOC(C(=O)OCCN(C)C)(c1ccccc1)c1ccccc1 | inactive
20 | OC[P+](CO)(CO)CO | inactive

Row | Compound | Potency
21 | CC(O)CN(CC(C)O)CC(C)O (stereo not given) | inactive
22 | C[C@]12CC[C@H]3[C@@H](CCC4=CC(=O)CC[C@@H]43)[C@@H]1CC[C@@H]2O | inactive
23 | CCCCCCCCCCCCCCCl | inactive
24 | COC(=O)c1ccccc1N | inactive
25 | Oc1ccc(Cl)cc1Cl | inactive
26 | C=CCc1ccc2c(c1)OCO2 | inactive
27 | CCNCC | inactive
28 | CCC(C)C(C)(COC(N)=O)COC(N)=O (stereo not given) | inactive
29 | O=c1nc(O)n(Cl)c(=O)n1Cl | inactive
30 | COP(=S)(OC)Oc1cc(Cl)c(Cl)cc1Cl | inactive
31 | CC(=[OH+])/C=C(/C)[O-].CC(=[OH+])/C=C(\C)[O-].CC(=[OH+])/C=C(\C)[O-].[Al] | inactive
32 | N#CCCCCC#N | inactive
33 | COC(C)(C)C | inactive
34 | O=C(O)c1ccccc1O | inactive
35 | O=[N+]([O-])c1cc(Cl)c(Cl)c(Cl)c1 | inactive
36 | FC(Cl)(Cl)Cl | inactive
37 | c1ccc(Nc2ccc3ccccc3c2)cc1 | inactive
38 | Nn1cnnc1 | inactive
39 | O=S(=O)(Cl)Cl | inactive
40 | CCc1cccc(C)c1N(C(=O)CCl)C(C)COC (stereo not given) | inactive
